Measured values: PubChem BioAssay (NCI)
The panel holds about 79,000 compounds, 15% with a hit somewhere; the sample as a whole holds those more often. No stated cut-off is given here; in the data, active means growth inhibition above about 70%; inactive means the rest.

What was measured:
[1] = NCI Yeast Anticancer Drug Screen. Data for the rad50 strain (AID 155);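 further: 0% = growth of vehicle-only cultures of the same strain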; conditions: S. cerevisiae rad50 strain growth inhibition; at 50.0 µM; active compounds read high
Summary of the method: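 A DNA repair-deficient yeast mutant serves as the test organism; compound-induced growth inhibition is calculated against vehicle-treated cells.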

[2] = NCI Yeast Anticancer Drug Screen. Data for the mec2-1 strain (AID 157); conditions: S. cerevisiae mec2-1 strain, at 50.0 µM, active compounds read high
Summary of the method: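 Yeast mec2-1 mutant treated with compound. Readout: growth inhibition vs vehicle controls.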

[3] = NCI Yeast Anticancer Drug Screen. Data for the sgs1 mgt1 strain (AID 161);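 further: 0% = growth of cultures given vehicle only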; conditions: S. cerevisiae sgs1 mgt1 strain, at 50.0 µM, active compounds read high
Summary of the method: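 Read-out: growth inhibition vs vehicle controls. Cells: mutant yeast strain deficient in DNA damage repair.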

[4] = NCI Yeast Anticancer Drug Screen. Data for the cln2 rad14 strain (AID 165);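 further: 0% = growth equal to vehicle treated cultures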; conditions: S. cerevisiae cln2 rad14 strain, at 50.0 µM, active compounds read high
Summary of the method: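 cln2 rad14 yeast strain; compound exposure; growth inhibition read vs vehicle controls.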

[5] = NCI Yeast Anticancer Drug Screen. Data for the bub3 strain (AID 167); conditions: S. cerevisiae bub3 mutant strain, at 50.0 µM, active compounds read high
Summary of the method: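 Inhibition values come from growth of compound-treated mutant yeast normalised to vehicle-treated controls.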

[6] = NCI Yeast Anticancer Drug Screen. Data for the mlh1 rad18 strain (AID 175); conditions: S. cerevisiae mlh1 rad18 strain growth inhibition; at 50.0 µM; active compounds read high
Summary of the method: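 Yeast w/ defined DNA-repair lesions; compound exposure; growth vs vehicle controls → % inhibition.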

Measured: growth inhibition

COc1ccc(C(=O)C(CO)Oc2ccccc2OC)cc1OC (configuration not stated)
inactive: [1] -3.05% | [2] 7.5% | [3] -20.2% | [4] 4.25% | [5] -13.5% | [6] -1.35%

C/C(CCn1[nH]c(=O)ccc1=O)=N\OCCCc1ccccc1
inactive: [1] 2.7% | [2] -27.6% | [3] 11.7% | [4] 16.3% | [5] -3% | [6] 11.5%

N#C/C=C(\N)C(C#N)C#N
inactive: [1] -4.85% | [2] -25.9% | [3] -3.15% | [4] 6.75% | [5] -3.6% | [6] 4.8%

CCN(CC)CCCNc1ccnc2c(N)cccc12
inactive: [1] 3.1% | [2] 1.4% | [3] 5.65% | [4] 9.75% | [5] 5.45% | [6] 6.75%

Cc1ccsc1C(=O)c1ccccc1
inactive: [1] -11.6% | [2] -7% | [3] -5.65% | [4] -24.6% | [5] -1.5% | [6] 5.45%

COc1ccc2c(c1O)C1(CCN(C)C)CC(=O)CCC1C=C2 (configuration not stated)
inactive: [1] 13.2% | [2] -11.5% | [3] 9.55% | [4] 6.2% | [5] 25.5% | [6] 12.4%

CN(Cc1ccccc1)C(=O)NC1CCCCC1
inactive: [1] 2.3% | [2] 0.05% | [3] 4.8% | [4] -22.8% | [5] 3.4% | [6] 2.55%

CC(=O)CC(=O)NCC#N
inactive: [1] 27.9% | [2] 15.8% | [3] 23.9% | [4] 25.6% | [5] 11.8% | [6] 24.6%

COc1ccc(C2OC23CC(C)(C)c2ccccc2C3=O)cc1 (configuration not stated)
inactive: [1] -3.8% | [2] 1.65% | [3] -0.05% | [4] -11% | [5] 16.3% | [6] -1.1%

Cc1nc(N)sc1C(=O)/C=C/c1ccc([N+](=O)[O-])cc1
inactive: [1] 16.2% | [2] -2.6% | [3] -15.7% | [4] 20.8% | [5] 15.1% | [6] 9.45%

C[N+](C)(C)C=Nc1cccc2c1CCCC2
inactive: [1] 2.6% | [2] -37.8% | [3] -26.4% | [4] -7.05% | [5] 6.05% | [6] 1.55%

Cc1ccc(-c2nnc(-c3cccc4ccccc34)o2)cc1
inactive: [1] 1.85% | [2] -31.9% | [3] 0.75% | [4] 4.1% | [5] -44.1% | [6] -8.05%

COc1ccc(C2N(C(C#N)c3ccccc3OC)CCCN2C(C#N)c2ccccc2OC)c(OC)c1 (configuration not stated)
inactive: [1] 57.1% | [2] 18.3% | [3] 30.3% | [4] 25.4% | [5] -2.55% | [6] 42%

O=CCCc1ccccc1
inactive: [1] 31.6% | [2] -22.1% | [3] -22.2% | [4] -29.6% | [5] 22% | [6] 56.1%

CC12CCCCC1C(C(C)(C)OC(=O)c1ccc([N+](=O)[O-])cc1)CC2 (configuration not stated)
inactive: [1] 15% | [2] 8.2% | [3] 17.4% | [4] -8.85% | [5] 12.6% | [6] 21.1%

O=[N+]([O-])c1ccc2c(c1)C(O)c1ccccc1-2 (configuration not stated)
inactive: [1] 35.6% | [2] 24.6% | [3] 12.9% | [4] 26.9% | [5] 26.2% | [6] 29.1%

CCOC(=O)CC1OCCO1
inactive: [1] 7.65% | [2] -3.35% | [3] -24.7% | [4] 5.25% | [5] 2.4% | [6] -5.15%

C(=N/Nc1ccccc1)/c1ccco1
inactive: [1] 31.6% | [2] -1% | [3] -2.05% | [4] 13.7% | [5] 12.5% | [6] 54.9%

CC1=C(C(=O)Nc2cccc3c2C(=O)NC3=O)CC(C(=O)Nc2cccc3c2C(=O)NC3=O)=C(C)N1
inactive: [1] -51% | [2] -18.6% | [3] -6.15% | [4] -25.8% | [5] -10.9% | [6] -25.8%

CCc1ccccc1NC(=O)COc1ccc(Cl)cc1
inactive: [1] 5.7% | [2] 29.2% | [3] 18.8% | [4] 0.45% | [5] 34.2% | [6] 1.1%

O=C(Cc1ccccc1)N/N=C\Cc1ccccc1
inactive: [1] -4.85% | [2] 22.8% | [3] 20.8% | [4] -14.1% | [5] -2.35% | [6] 2.25%

CC(C)C1CCC(C)(C(N)=O)C1 (configuration not stated)
inactive: [1] 8.2% | [2] 2.65% | [3] -1.3% | [4] -23.4% | [5] -8.25% | [6] -2.1%

CC(=O)NCCCCCC(=O)N(C)C
inactive: [1] -32.6% | [2] -8.45% | [3] -16.8% | [4] -17.6% | [5] -3.3% | [6] -5.35%

CC(C)(C)CC(C)(C)NS(=O)(=O)NC(C)(C)CC(C)(C)C
inactive: [1] 1.1% | [2] -31.1% | [3] -9.15% | [4] -57.3% | [5] 1.45% | [6] 0.7%

CCC(CC)COC(=O)c1ccccc1
inactive: [1] 0.95% | [2] -7.05% | [3] -3.75% | [4] -14.8% | [5] 17.2% | [6] -0.75%

NC(=O)c1ncn(C2OC(CO)C(O)C2O)c1C(N)=O (configuration not stated)
inactive: [1] -7.6% | [2] -24.8% | [3] -12.5% | [4] -4.9% | [5] -0.3% | [6] -24.6%

CCN(CC)C(=O)CN
inactive: [1] 8.9% | [2] 0.6% | [3] 9.1% | [4] -3.05% | [5] 3.3% | [6] -8.15%

O=C(Nc1ccc(S(=O)(=O)N2CCCCC2)cc1)OC1CCCC1
inactive: [1] 3.85% | [2] 14.7% | [3] 1.15% | [4] 18.9% | [5] 14.8% | [6] -12.6%

O=C(c1cccs1)c1cccs1
inactive: [1] -6.4% | [2] -12.9% | [3] -17.6% | [4] -67% | [5] 8.3% | [6] -8.45%

COC(=O)[C@@]12C(=O)N[C@@H](Cc3ccccc3)[C@@H]1[C@H](C)C(C)=C[C@@H]2CO
inactive: [1] -27.4% | [2] -45.3% | [3] -44.9% | [4] -27.8% | [5] -32.2% | [6] -24.3%

Cn1c(=O)c2c(ncn2CC(=O)O)n(C)c1=O
inactive: [1] -3.9% | [2] -28.1% | [3] -8.5% | [4] 6.7% | [5] -13.8% | [6] 19.9%

CC(C)SCC(N)C(=O)O (configuration not stated)
inactive: [1] -17.8% | [2] -10.7% | [3] -2.65% | [4] -15% | [5] -11.8% | [6] -15.8%

N=C(N)C=O
inactive: [1] -12.4% | [2] 0.3% | [3] 5.45% | [4] 0.05% | [5] 1.45% | [6] -7.95%

COc1ccc(NC(=O)C(=O)C(C(=O)c2ccccc2)C2OC(=O)c3ccccc32)c([N+](=O)[O-])c1 (configuration not stated)
inactive: [1] 8.85% | [2] 5.6% | [3] -23.2% | [4] 26.1% | [5] 28.4% | [6] 8.1%

COc1cc2c[n+](C)c3c4ccccc4ccc3c2cc1OC
inactive: [1] 40.4% | [2] 55.2% | [3] 18.9% | [4] 2.75% | [5] 22.2% | [6] 38.5%

CCOC(=O)C1CC(CCl)OC1=O (configuration not stated)
inactive: [1] -3.65% | [2] 7.1% | [3] 2.1% | [4] -22.9% | [5] 0.6% | [6] 3.95%

Nc1nc(N)nc(C2C=CCCC2)n1 (configuration not stated)
inactive: [1] -19.6% | [2] 1.85% | [3] -13% | [4] -32.6% | [5] -11.4% | [6] -18.1%
